Sampled rows, rich in hits. Any-hit rate of the full collection: about 2.9%.
MITF TRPM1 inh: inhibitors of MITF-driven TRPM1 promoter in melanoma cells. SK-MEL-5 TRPM1 promoter luciferase, 24 h. inhibition, % at 12.5 µM. 330,000 compounds, 0.83% hits. AID 488899;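 active = mean inhibition across replicates of 60% or more, whatever share of single replicates reaches that level; inconclusive = some that reach 60%, reason not given; inactive = mean inhibition across replicates below 60%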
NSD2 HMT inh: inhibitors of human histone methyltransferase NSD2 | O96028 | NSD2 peptide methylation, AlphaScreen, 120 min | inhibition, % at 12.5 µM | 310,000 compounds, 0.54% hits | AID 743445; in the data active = inhibition above about 50%
Wnt act: activates Wnt/beta-catenin signaling in a reporter cell assay; activation, % at 9.35 µM; 300,000 compounds, 1.2% hits; AID 743398; activator, plate reader; in the data active = activation above about 30%, passing the limit was not always enough; inconclusive = no clear call, values can overlap the other calls;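 also: 0% = neutral control wells and 100% = positive control wells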
MITF act: activators of MITF-driven TRPM1 promoter activity in SK-MEL-5 cells; SK-MEL-5 TRPM1-promoter luciferase, 24 h; % of positive control, neutral wells = 0; activation, % at 12.5 µM; 300,000 compounds, 0.75% hits; AID 588334;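 active = mean activation of at least 80% with every replicate also reaching 80%; inconclusive = mean reaches 80% but some replicate falls short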;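 also: 0% = neutral control wells and 100% = parthenolide positive control wells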
N-glyco inh: blocks N-linked glycosylation in D54 reporter cells | D54 ERlucT glycosylation luciferase reporter, 24 h; percent of 100 nM tunicamycin response | 360,000 compounds, 0.23% hits | reporter increase, % at 12.5 µM;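 active = mean luciferase reporter signal, scaled so untreated is 0 and the glycosylation-blocking control 100, at or above a set limit in every replicate; inconclusive = mean reaches the limit but not every replicate does; inactive = mean below the limit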;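 also: luciferase carries N-glycosylation sites so blocking glycosylation raises the light; 0% = median of neutral control wells and 100% = median of 100 nM tunicamycin wells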
PfHsp90 set2: inhibits growth of yeast expressing Plasmodium falciparum Hsp90. S. cerevisiae expressing PfHsp90, BacTiter-Glo ATP, 48 h; yeast lacking PDR1 and PDR3 efflux regulators. inhibition, % at 9.4 µM. 310,000 compounds, 0.32% hits. AID 504621;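 active = every replicate shows inhibition above about 80%, whatever the replicate mean, limit read from the data; inconclusive = mean inhibition reaches the set limit but some replicate falls short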;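 also: 0% = DMSO neutral controls and 100% = 20 µM radicicol positive controls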
* hit, by the source's call; ? = inconclusive; · = not tested or not shown.

SMILES	MITF TRPM1 inh	NSD2 HMT inh	Wnt act	MITF act	N-glyco inh	PfHsp90 set2
O=[N+]([O-])c1ccc(C=Nc2cccc3ccccc23)s1	45	-6	·	-45	5	103*
O/C(=C\c1nc2ccccc2[nH]1)c1cccs1	-6	·	39*	6	2	-56
O=C(/C=C/c1cccc2ccccc12)N1CCOCC1	-53	-1	37*	46	1	-21
Cc1ccc2oc(=O)c(/C=C(\O)c3cccs3)nc2c1	-13	-2	35*	·	-1	-9
COc1ccc2nc(C)cc(N/N=C/c3ccccc3)c2c1	99*	0	·	-99	-21	-1
O=C(c1ccc(F)cc1)c1c[nH]c(C(=O)NCC2CCCO2)c1 (stereo unspecified)	·	4	·	·	·	·
CCOC(=O)N1CCC(N2CCCC(C(=O)c3cc(F)ccc3OC)C2)CC1 (stereo unspecified)	7	1	50*	-9	-2	9
O=C(Cc1ccccc1F)Nc1ccc2c(c1)CCC2	-130	-8	17	129*	-3	-20
Clc1ccc(-c2nc3cc(CN4CCCCC4)ccc3o2)cc1	-80	2	16	80	-5	30
C=CCOc1ccccc1/C=N/NC(=O)Cc1ccc(C)cc1	1	3	-2	-1	0	-35
COc1ccc(N(C(=O)CNC(=O)c2ccco2)C(C(=O)NC2CCCC2)c2ccco2)cc1 (stereo unspecified)	6	19	0	-5	1	-10
O=C(Nc1cccc(S(=O)(=O)N2CCCCC2)c1)c1ccc([N+](=O)[O-])o1	80*	1	-11	-79	18	-3
C#CCN(C(=O)C1CCC(=O)N(CCc2cccc(F)c2)C1)C1CCCCC1 (stereo unspecified)	·	-1	33*	·	0	·
O=C(Nc1ccc(C(=O)O)cc1)Nc1ccc([N+](=O)[O-])cc1	15	-1	2	-17	0	-24
Cc1cc(=O)oc2cc(NC(=O)c3cc(F)ccc3F)ccc12	-61	0	44*	64	0	-11
COC(=O)[C@]12C[C@H](CC(=O)NCc3cccs3)C(=O)N(Cc3ccccc3)C1=C[C@H](C(C)C)O[C@@H]2C1CC1	·	·	-2	·	·	·
Cc1nc(C)n(CC(C)C(=O)N2CCN(S(=O)(=O)c3ccccc3)CC2)n1 (stereo unspecified)	2	-2	-1	-1	2	12
S=c1[nH]nc(COc2ccc(Cl)cc2)n1C1CCCCC1	6	-9	-4	-4	2	-43
O=C(Nc1ccc2c(c1)OCO2)c1noc2c1CCCC2	-3	21	38*	8	-11	-26
O=C(NCCc1cnn(-c2ccccc2)c1)c1cc(COc2c(F)cccc2F)on1	-46	0	38*	46	-2	4
O=C(CC1CCCCC1)Nc1nc2ccccc2s1	-53	2	26	63	-5	-18
c1ccc(-c2nc3c4ccccc4ccn3c2CN2CCOCC2)cc1	-10	-53	49*	9	2	14
C[C@@H]1ON(C)[C@H]2C[C@H]3c4[nH]c5c(-c6ccc(F)cc6)cccc5c4CCN3C(=O)[C@@H]12	·	·	0	·	·	·
CC(C)(C)C(=O)Nc1ccc(S(=O)(=O)N2CCC(c3nc4ccccc4[nH]3)CC2)cc1	2	-2	-1	-3	0	·
CC1(C)Cc2ccccc2C(Nn2cnnc2)=N1	1	3	-2	0	0	13
SMILES	MITF TRPM1 inh	NSD2 HMT inh	Wnt act	MITF act	N-glyco inh	PfHsp90 set2
CCn1c(CC(=O)Nc2ccccc2)nnc1SCc1nc2ccccc2c(=O)[nH]1	5	4	0	0	-8	-28
COc1ccc(NC(=O)Nc2ccc(N(C)C)cc2)cc1	-58	4	65*	67	-4	24
CCN(CC(=O)NCc1ccc(F)cc1)C(=O)/C=C/c1cc(OC)ccc1OC	3	-6	-3	-5	1	21
CCCC(=O)NC(c1ccc(C(C)C)cc1)c1ccc2cccnc2c1O (stereo unspecified)	49	1	-5	·	-13	-32
O=C(CC1Sc2ccccc2NC1=O)NNc1cccc(Cl)c1Cl (stereo unspecified)	-11	-1	-4	10	?	-2
Cc1ccc(S(=O)(=O)N2C[C@@H]3CCCC[C@@H]3[C@@H](C)[C@H]2CC(=O)c2ccccc2)cc1	-7	·	-1	7	-9	6
CSc1ccc(Oc2cccc3c2S(=O)(=O)N(C2CC2)C[C@@H](COCc2ccccc2)O3)cc1C	·	·	-2	·	·	·
COC(=O)c1cc2c(c3c4cc(C)ccc4n(S(=O)(=O)c4ccc(OC)cc4)c13)C(=O)N(C)C2	·	·	-3	·	·	·
c1ccc(OCc2nc(-c3ccccc3)no2)cc1	-93	-1	78*	102*	2	-7
Brc1ccccc1-c1nnc(CSc2nncn2-c2ccccc2)o1	2	0	35*	1	-1	6
COc1cccc(-c2nnc(SCC(=O)Nc3ccc(OCc4ccccc4)cc3)n2Cc2ccco2)c1	·	-2	·	·	·	·
COC(=O)c1sc(NC(=O)COc2ccccc2C)nc1C	-42	0	1	44	1	-32
COCCn1c(SCC(=O)NCC(c2ccccc2)N(C)C)nc2sc3c(c2c1=O)CCC3 (stereo unspecified)	-4	2	1	6	-2	-12
O=C(CCc1ccc(S(=O)(=O)N2CCOCC2)cc1)N/N=C/c1ccc(O)c(O)c1O	5	5	·	-3	-16	2
CCC1COCCS(=O)(=O)N1Cc1ccc(F)cc1 (stereo unspecified)	2	·	-2	0	1	12
CCn1c(CNc2ccc(Cl)cc2)nnc1SCc1ccc(Cl)cc1	5	0	2	-7	-4	127*
Cc1ccc(-c2ccc(/C=N/NC(N)=S)o2)cc1	-5	2	58*	·	3	-17
CCc1ccc(N2CC(C(=O)OCC(=O)NC3CC3)CC2=O)cc1 (stereo unspecified)	-4	-1	-2	1	1	5
O=C(O)CSc1cc(NS(=O)(=O)c2ccc(Cl)cc2)c2ccccc2c1O	36	137*	6	-33	9	-13
CC(=O)NC(c1ccco1)c1ccc2cccnc2c1O (stereo unspecified)	52	1	·	-51	-9	4
Cc1ccc(C(=O)OCC(=O)N2CCc3ccccc32)cc1	-103	-1	23	108*	1	-3
Nc1nc2ccc(O)cc2s1	10	-1	2	·	-1	18
CCOc1ccc(/C=C/C(=O)N(CC)CC(=O)Nc2ccc3c(c2)OCCO3)cc1OCC	0	3	2	2	2	32
COc1ccc(CNCCC(c2ccccc2)c2ccc(OC(C)C)cc2)cc1OC (stereo unspecified)	74*	2	-11	·	1	1
FC(F)(F)c1cc(-c2ccco2)nc(-n2cnc3ccccc32)n1	6	-1	·	-4	0	-15
Cc1ccc2c(CN3CC(C)CC(C)C3)cc(=O)oc2c1C (stereo unspecified)	-5	-1	-1	·	-6	0
O=c1c2c3c(sc2nc2n1CCCCC2)CCCC3	-45	1	39*	·	-1	-5
COC(=O)C1=C(C)N(C)C(=NCc2cccc(C(F)(F)F)c2)NC1c1ccc(F)cc1 (stereo unspecified)	·	·	-14	·	·	·

Source: PubChem BioAssay (Broad Institute)
